A number with no mark means an inactive call. Calls of active or inactive are those of the source. The call rests on the fitted dose curve; in most records, active means well fitted curve in the direction sought with a large enough effect in the repeat runs; inconclusive means weak or mixed curves; inactive means flat fitted curve, though single readings scatter.
Assay: qHTS assay to test for compound auto fluorescence at 535 nm (green) in HepG2 cells (AID 720675)
Conditions: green autofluorescence 485/535 nm, 1 h; series mostly up to 91.3 µM; fluorescence, % of fluorescein control: at the top concentration
Description: National Center for Advancing Translational Sciences [NCATS]
NIH Chemical Genomics Center [NCGC]
U.S. Environmental Protection Agency [EPA]
National Institutes of Environmental Health Sciences [NIEHS]
National Toxicology Program [NTP]
U.S. Food and Drug Administration [FDA]
Compound auto fluorescence often interferes with screening of the compound library against various biological targets and signaling pathways. Some of these compounds may have fluorophoric properties. Such properties may interfere with the assay outputs resulting in false positives and/or negatives. To decrease such complications and ensure the compound activities are relevant in terms of biological response, the Tox21 10K compound library was screened for auto fluorescence.
From the fluorophores used as reporter signals in our screening assays, the auto fluorescence equivalencies of compounds against three fluorophores have been evaluated: Triamterene, Fluorescein and Rose Bengal sodium for blue, green and red fluorescence, respectively. The fluorescence intensities were measured using Excitation/Emission wavelengths at 405/460nm, 485/535nm and 540/590nm for blue, green and red labels, respectively. This assay includes the green fluorescence data.
Tox21 Assay Protocol Summary:
2,000 HepG2 cells in 5 uL of culture medium (MEM containing 10% FBS) per well were dispensed into black wall/clear bottom 1536-well plates using a Multidrop Combi Dispenser (ThermoFisher Scientific, Waltham, MA). The assay plates were incubated overnight at 37 C to allow cell attachment to the well bottom, followed by the transfer of 23 nL compound or DMSO vehicle by a pintool work station (Kalypsys , San Diego, CA). After the assay plates were incubated for 1 hr at 37 C and 5% CO2, fluorescence intensities in the assay plates were measured by an Envision (PerkinElmer, Shelton, CT) plate reader using three labels for measuring blue, green and red fluorescence at […] 460, 535 and 590 nm respectively.
On the % scale 0 is the no-effect control and ±100 the full control effect.

SMILES | fluorescence, % of fluorescein control | Potency
CC(C(=O)O)c1ccc2c(c1)[nH]c1ccc(Cl)cc12 (stereo not given) | 0.0152% [at 46 µM] | –
S=C([S-])NCCNC(=S)[S-].S=C([S-])NCCNC(=S)[S-].[Mn+2].[Zn+2] | 0.121% [at 46 µM] | –
CC1(C)CCC[C@]2(C)[C@H]3CC(=O)O[C@]3(C)CC[C@@H]12 | 0.0817% | –
CC(C)(c1cc(Br)c(OCC(Br)CBr)c(Br)c1)c1cc(Br)c(OCC(Br)CBr)c(Br)c1 (stereo not given) | -0.0488% [at 46 µM] | –
Cc1ccc(O)c(O)c1 | -0.181% | –
O=c1[nH]c(=O)n([C@H]2C[C@H](O)[C@@H](CO)O2)cc1F | -0.0435% [at 46 µM] | –
CC(C)OC(=O)C(O)(CC(=O)O)CC(=O)O | -0.0263% | –
C#C[C@]1(OC(C)=O)CC[C@H]2[C@@H]3CCC4=C[C@@H](OC(C)=O)CC[C@@H]4[C@H]3CC[C@@]21C | – | inactive
COc1ccc(-c2coc3cc(O)ccc3c2=O)cc1 | -0.0058% | –
O=C(/C=C/c1ccccc1)OC/C=C/c1ccccc1 | 0.149% | –
C=CCCC(=O)/C=C/C1C(C)=CCCC1(C)C (stereo not given) | -0.0163% | –
Cc1ccc(C(C)C)cc2c(C)ccc1-2 | 0.0792% [at 46 µM] | –
CCN(CCN)c1cccc(C)c1 | – | inactive
Nc1ccc(C(=O)O)c(O)c1 | 0.0205% [at 46 µM] | –
O=S(=O)(O)c1ccc(N=Nc2c(O)ccc3ccccc23)cc1 | -0.165% | –
CCCCCCCCCCCCOC(=O)c1ccc(O)cc1 | 0.0453% | –
CCCCCC(C)OC(=O)COc1ccc(Cl)c2cccnc12 (stereo not given) | -0.0668% | –
NC(=O)c1cccc([N+](=O)[O-])c1 | 0.0136% | –
O=C(O)O | -0.0364% [at 3.72 µM] | –
CCC(CC)(CC(=O)Nc1cccc(/C=C/c2nc(C3CCC3)cs2)c1)C(=O)O | 0.0286% [at 46 µM] | –

SMILES | fluorescence, % of fluorescein control | Potency
Nc1nc(N)nc(-c2cc(Cl)ccc2Cl)n1 | -0.102% [at 46 µM] | –
CCCCN(CCCC)CC(O)c1cc(Cl)cc2c1-c1ccc(Cl)cc1/C2=C/c1ccc(Cl)cc1 (stereo not given) | 0.0116% [at 46 µM] | –
C=CCn1c(=O)n(CC=C)c(=O)n(CC=C)c1=O | -0.103% | –
O=C1CCCCCCCCCCCCCCCO1 | 0.0156% | –
O=C(O)c1cc(N=Nc2ccc([N+](=O)[O-])cc2)ccc1O | -0.0916% | –
CC(=O)CC(=O)Nc1ccc(S(=O)(=O)O)cc1 | 0.0131% | –
O=C(O)CCN(C1(C(=O)NO)CCCC1)S(=O)(=O)c1ccc(Oc2ccc(F)cc2)cc1 | -0.0386% | –
Cc1c(C)c2c(c(C)c1OC(=O)c1cccnc1)CC[C@@](C)(CCC[C@H](C)CCC[C@H](C)CCCC(C)C)O2 | -0.0364% [at 46 µM] | –
CCC(=O)C(=O)CC | -0.0304% [at 95.7 µM] | –
CCn1c2ccccc2c2cc([N+](=O)[O-])ccc21 | 0.0027% | –
O=C(O)c1cc(-c2ccc(F)cc2F)ccc1O | -0.0913% [at 18.6 µM] | –
CC(C)CCCCCOC(=O)CCS | -0.0305% | –
c1ccc(SSc2ccccc2)cc1 | 0.0672% | –
CC(C)CCOC(=O)/C=C/c1ccccc1 | -0.0308% | –
Nc1nc2c(ncn2COCCO)c(=O)[nH]1 | 0.0011% [at 18.6 µM] | –
Cc1cc(-n2nc3ccc(Cl)cc3n2)c(O)c(C(C)(C)C)c1 | -0.0225% [at 46 µM] | –
CC1(C)CCC[C@]2(C)[C@H]3CCO[C@]3(C)CC[C@@H]12 | 0.0263% | –
O=C(O)c1cc(=O)c2ccccc2o1 | 0.0106% [at 46 µM] | –
[Cu+] | -0.103% | –
CCCCCCCCCCCCCCCC[N+](C)(C)CC | – | inactive

Reference: PubChem BioAssay (Tox21)
